Calls of active or inactive are those of the source. Unless noted, how the calls were made is not given here.

Experiment [1] is described as follows: compounds binding Alexa647 anti-His antibody – biochemical, small-molecule microarray, 635 nm fluorescence, artefact control for SMM control protein annotation, primary screen (AID 1128).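 Further: score merges feature fluorescence with signal-to-noise for each printed compound spot.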 The note with it: higher = more signal.
Experiment [2] relates to Human papillomavirus type 1a E7 protein (residues 1-88). Briefly: HPV1a E7 small-molecule binders, primary screen, biochemical, small-molecule microarray, residues 1-88, 635 nm (AID 1129). The note with it: small-molecule microarray binding, fluorescence 635 nm; higher = more signal.
In experiment [3] the target is Focal adhesion kinase 1 (Homo sapiens) (UniProt Q05397). Description: PTK2 protein binding on printed compound slides – biochemical, small-molecule microarray, 635/667 nm fluorescence, BSA, DTT, primary screen (AID 1130).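 Further: composite of spot emission at 667 nm and signal to noise over triplicate slides.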 The note with it: 635 nm fluorescence, higher = more signal.
Focal adhesion kinase 1 (Homo sapiens), sequence (Q05397 whole entry, looked up): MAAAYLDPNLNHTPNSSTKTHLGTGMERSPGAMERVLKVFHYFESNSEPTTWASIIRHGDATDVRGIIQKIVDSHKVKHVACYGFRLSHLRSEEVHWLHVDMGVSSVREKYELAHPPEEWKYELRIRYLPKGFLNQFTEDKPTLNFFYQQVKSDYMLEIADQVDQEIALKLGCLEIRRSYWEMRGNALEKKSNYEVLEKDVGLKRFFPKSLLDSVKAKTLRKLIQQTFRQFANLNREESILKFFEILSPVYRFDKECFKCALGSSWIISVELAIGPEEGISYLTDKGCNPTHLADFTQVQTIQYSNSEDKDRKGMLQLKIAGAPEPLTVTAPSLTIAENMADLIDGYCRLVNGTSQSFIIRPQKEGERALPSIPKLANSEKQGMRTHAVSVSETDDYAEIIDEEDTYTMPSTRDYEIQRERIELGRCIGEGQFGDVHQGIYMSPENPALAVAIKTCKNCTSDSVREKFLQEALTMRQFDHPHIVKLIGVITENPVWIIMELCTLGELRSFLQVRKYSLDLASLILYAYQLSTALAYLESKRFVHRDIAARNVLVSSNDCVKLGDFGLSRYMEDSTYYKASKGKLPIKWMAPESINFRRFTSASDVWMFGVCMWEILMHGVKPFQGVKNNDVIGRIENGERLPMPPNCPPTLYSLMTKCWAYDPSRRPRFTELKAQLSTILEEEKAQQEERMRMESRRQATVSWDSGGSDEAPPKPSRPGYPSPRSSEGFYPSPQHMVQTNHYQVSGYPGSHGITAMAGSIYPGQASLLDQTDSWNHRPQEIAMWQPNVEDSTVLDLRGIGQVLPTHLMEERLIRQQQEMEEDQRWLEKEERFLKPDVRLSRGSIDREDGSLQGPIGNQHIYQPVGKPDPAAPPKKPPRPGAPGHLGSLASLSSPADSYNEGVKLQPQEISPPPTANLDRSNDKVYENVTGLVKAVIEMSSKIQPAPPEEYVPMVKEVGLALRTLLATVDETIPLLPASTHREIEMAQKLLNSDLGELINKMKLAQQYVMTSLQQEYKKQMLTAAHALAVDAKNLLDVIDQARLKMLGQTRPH
Experiment [4] deals with Fibrinogen (Alexa647-labelled). Briefly: Alexa647-fibrinogen binding to printed small molecules – biochemical, small-molecule microarray, 635/667 nm fluorescence, artefact control for SMM control-protein annotation, profiling panel (AID 1131).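 Further: z-score merges 667 nm fluorescence with per-spot signal-to-noise over triplicate slides.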 The note with it: fibrinogen-A647 binding fluorescence, higher = more signal.
Experiment [5] addresses Follistatin (Homo sapiens) (UniProt P19883). Briefly: FST protein binding to printed compounds – biochemical, small-molecule microarray, 635/667 nm fluorescence, primary screen (AID 1132). The note with it: 635 nm fluorescence, higher = more signal.
In experiment [6] the target is Fibroblast growth factor 2 (Homo sapiens) (UniProt P09038). Description: basic fibroblast growth factor binding to printed compounds – biochemical, small-molecule microarray, 635/667 nm fluorescence, primary screen (AID 1133). The note with it: FGF2, fluorescence 635/667, higher = more signal.
Fibroblast growth factor 2 (Homo sapiens), sequence (P09038 whole entry, looked up): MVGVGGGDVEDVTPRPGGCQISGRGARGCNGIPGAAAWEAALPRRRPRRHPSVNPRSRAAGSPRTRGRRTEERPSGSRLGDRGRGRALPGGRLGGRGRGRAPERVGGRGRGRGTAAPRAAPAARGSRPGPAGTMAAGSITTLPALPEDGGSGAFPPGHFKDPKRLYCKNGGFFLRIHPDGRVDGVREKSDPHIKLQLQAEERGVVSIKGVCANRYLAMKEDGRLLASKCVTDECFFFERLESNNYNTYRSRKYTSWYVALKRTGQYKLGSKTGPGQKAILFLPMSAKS
The nature of experiment [7]: JC-1 mitochondrial potential readout, lung cancer cells – cell-based, A549, JC-1 fluorescence, basal, 24 h, 100 nL, profiling panel (AID 1138).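 Further: A549 lung adenocarcinoma cells under basal conditions with no added stimulus; test concentration not given here.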 The note with it: higher = more signal.
The test system of another experiment is Lefty1. Description: Lefty1 protein binding to printed compounds – biochemical, small-molecule microarray, 635/667 nm fluorescence, primary screen (AID 1139). The note with it: fluorescence 635/667, higher = more signal.
For experiment [8], the system named is wheat germ agglutinin (Triticum aestivum), Alexa647-labelled. Briefly: Alexa647-WGA lectin binding to printed small molecules – biochemical, small-molecule microarray, 635/667 nm fluorescence, artefact control for SMM control-protein annotation, profiling panel (AID 1140).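 Further: score merges 667 nm feature emission with signal to noise over triplicate slides.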 The note with it: WGA-A647 binding, 635 nm fluorescence, higher = more signal.
Experiment [9] has as its target Luciferin 4-monooxygenase (Photinus pyralis) (UniProt P08659). Description: inhibition of purified Photinus pyralis luciferase – biochemical, luminescence, purified enzyme, 2006 set, primary screen (AID 1141).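 Further: cell-free assay with purified firefly luciferase at 100 ng per well in PBS; test concentration not given here.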 The note with it: purified firefly luciferase, SteadyGlo luminescence, 30 min; higher = more signal, called active from +8 up or from −8 down.
Experiment [10] concerns Wnt5a (protein binding on small-molecule microarray). Description: small molecules binding Wnt5a protein – biophysical, small-molecule microarray, 635/667 nm fluorescence, primary screen (AID 1142).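 Further: fluorescence read at 667 nm with signal to noise per printed feature.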 The note with it: 635 nm fluorescence, higher = more signal.
The nature of experiment [11]: ATP-based viability of Huh7 replicon cells – cell-based, CellTiter-Glo luminescence, basal, 48 h, cytotoxicity control for HCV replication inhibitor project, primary screen (AID 1143).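 Further: Huh7 hepatoma cells carrying a hepatitis C replication reporter with no stimulus; test concentration not given here.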 The note with it: higher = more signal, called active from +8 up or from −8 down.
Experiment [12] in a line: Pseudomonas biofilm growth suppression – PAO1 strain, BacTiter-Glo luminescence, LB-PBS, primary screen (AID 1144). The note with it: P. aeruginosa PAO1 biofilm, 12 h, higher = more signal.
Experiment [13] is described as follows: basal CRE-LacZ reporter activity in PC12 – cell-based, unstimulated, primary screen (AID 1145). The note with it: no forskolin, luminescence, 4.5 h, higher = more signal, called active from +8 up or from −8 down.
Experiment [14] is described as follows: forskolin-driven CRE-LacZ activity in PC12 – cell-based, CRE-LacZ reporter, forskolin-stimulated, primary screen (AID 1146).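 Further: PC12 cells with 6xCRE LacZ reporter stimulated by forskolin 10 µM; beta-galactosidase reporter signal reflecting CREB driven transcription.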 The note with it: luminescence, 4.5 h, higher = more signal, called active from +8 up or from −8 down.
For experiment [15], the target named is Streptavidin (Streptomyces avidinii) (UniProt P22629). Briefly: compounds binding control protein streptavidin – biophysical, small-molecule microarray, 635/667 nm fluorescence, artefact control for SMM compound annotation, primary screen (AID 1147).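 Further: signal reflects streptavidin binding to arrayed compounds as a control protein.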 The note with it: higher = more signal.
Streptavidin (Streptomyces avidinii), sequence (P22629 whole entry, looked up): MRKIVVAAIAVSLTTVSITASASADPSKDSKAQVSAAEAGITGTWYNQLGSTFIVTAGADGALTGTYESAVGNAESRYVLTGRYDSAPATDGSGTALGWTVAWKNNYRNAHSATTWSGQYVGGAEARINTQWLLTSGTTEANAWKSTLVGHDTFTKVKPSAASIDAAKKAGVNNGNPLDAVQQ
Experiment [16] in a line: probe aInhba binding on compound microarray – biochemical, small-molecule microarray, 635/667 nm fluorescence, primary screen (AID 1148).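 Further: score merges 667nm spot fluorescence with signal-to-noise for antibody binding to printed compounds.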 The note with it: higher = more signal.
Experiment [17] deals with Torsin-1A (Homo sapiens) (UniProt O14656). Description: TOR1A wild-type binding on microarray – cell lysate, small-molecule microarray, lysate, 635/667 nm, primary screen (AID 1149). The note with it: COS7 hTOR1A-WT lysate, 635 nm fluorescence, higher = more signal.
Torsin-1A (Homo sapiens), sequence (O14656 whole entry, looked up): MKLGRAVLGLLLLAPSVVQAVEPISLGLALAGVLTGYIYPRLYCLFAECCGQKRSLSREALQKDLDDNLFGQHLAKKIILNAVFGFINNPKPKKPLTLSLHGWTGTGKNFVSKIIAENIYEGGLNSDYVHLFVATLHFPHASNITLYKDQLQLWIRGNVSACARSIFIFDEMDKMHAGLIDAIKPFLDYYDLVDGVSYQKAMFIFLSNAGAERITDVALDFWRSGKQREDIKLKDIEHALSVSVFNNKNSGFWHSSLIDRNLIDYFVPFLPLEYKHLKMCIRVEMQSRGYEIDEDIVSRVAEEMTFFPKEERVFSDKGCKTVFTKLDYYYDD
Experiment [18] shares this target. Description: torsin A mutant lysate binding on microarrays – cell lysate, small-molecule microarray, COS7 lysate, 635/667 nm fluorescence, primary screen (AID 1150).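 Further: score pools 667 nm emission and signal to noise measuring lysate protein binding.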 The note with it: COS7 hTOR1A mutant lysate, 635 nm fluorescence, higher = more signal.
Experiment [19] deals with Sonic hedgehog protein (Shh). Briefly: Sonic hedgehog microarray binding compounds – biochemical, small-molecule microarray, 635/667 nm fluorescence, primary screen (AID 1151).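 Further: Shh protein binding to compounds spotted on small-molecule microarray slides; score combines spot fluorescence intensity with signal-to-noise across triplicate slides.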 The note with it: 635 nm fluorescence, higher = more signal.

Luciferin 4-monooxygenase (Photinus pyralis), sequence (P08659 whole entry, looked up): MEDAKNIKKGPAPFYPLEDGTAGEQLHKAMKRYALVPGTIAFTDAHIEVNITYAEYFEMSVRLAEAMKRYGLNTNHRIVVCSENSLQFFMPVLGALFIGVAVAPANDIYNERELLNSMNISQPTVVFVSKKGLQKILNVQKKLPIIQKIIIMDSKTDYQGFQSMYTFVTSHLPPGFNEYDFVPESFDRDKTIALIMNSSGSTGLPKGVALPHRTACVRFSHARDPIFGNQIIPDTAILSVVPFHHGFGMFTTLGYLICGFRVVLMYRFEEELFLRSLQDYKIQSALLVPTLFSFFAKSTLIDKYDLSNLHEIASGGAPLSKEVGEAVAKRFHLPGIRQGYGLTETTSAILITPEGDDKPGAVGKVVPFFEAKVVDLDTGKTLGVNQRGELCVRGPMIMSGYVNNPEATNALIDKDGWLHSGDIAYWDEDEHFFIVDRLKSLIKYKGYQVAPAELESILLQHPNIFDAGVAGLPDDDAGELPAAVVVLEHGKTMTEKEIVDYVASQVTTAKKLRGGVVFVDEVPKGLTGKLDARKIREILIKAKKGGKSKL
Follistatin (Homo sapiens), sequence (P19883 whole entry, looked up): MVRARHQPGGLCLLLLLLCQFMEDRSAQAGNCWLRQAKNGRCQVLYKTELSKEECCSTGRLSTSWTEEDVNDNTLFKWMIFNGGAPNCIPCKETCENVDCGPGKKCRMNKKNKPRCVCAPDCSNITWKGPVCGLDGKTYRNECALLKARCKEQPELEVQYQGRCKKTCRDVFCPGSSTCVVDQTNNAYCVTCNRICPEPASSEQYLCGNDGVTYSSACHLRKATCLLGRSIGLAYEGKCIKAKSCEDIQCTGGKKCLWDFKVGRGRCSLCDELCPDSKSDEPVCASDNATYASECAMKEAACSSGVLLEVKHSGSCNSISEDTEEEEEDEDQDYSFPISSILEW

For the compound `O=C1C[C@@H](O)[C@@H](O)[C@@H]2[C@@H]3C(=O)N(Cc4ccc5c(c4)OCO5)C(=O)[C@@H]3CC[C@H]12`, the composite z-score turned out to be 0.324 in [1]; 0.923 in experiment [2]; 0.381 in experiment [3]; 0.735 in [4]; 0.243 in experiment [5]; 0.19 in experiment [6]. Moreover, the composite z-score in the experiment on Lefty1 was 0.428; in experiment [8], -0.203; in experiment [10], -0.005; in experiment [15], 0.139; in [16] it was -0.152; with Torsin-1A (Homo sapiens) [17], 0.0825. The composite z-score in the experiment with Torsin-1A (Homo sapiens) [18] is 0.339; in [19], 0.256. Besides, the z-score in experiment [7] was 0.733; in experiment [9] it was -0.56 (inactive); in [11], -0.104 (inactive); in experiment [12] it was -0.396 (inactive); in experiment [13] it was 0.516 (inactive); in experiment [14], 0.244 (inactive).
Take `CCOC(=O)[C@H](Cc1ccccc1)NC(=O)CCC1CC(OC(=O)NCc2cccc3ccccc23)CC2(CCCC(COC(=O)NCc3cccc(C(F)(F)F)c3)O2)O1` (stereo not given in full): the composite z-score was 0.419 in experiment [1]; 0.565 in experiment [2]; 0.219 in [3]; 0.193 in experiment [4]; -0.0637 in experiment [5]; 0.0858 in experiment [6]. For the same compound, the composite z-score was 0.0217 with Lefty1; 0.0961 in [8]; -0.0693 in experiment [10]; 0.339 in [15]; -0.0375 in experiment [16]; -0.347 with Torsin-1A (Homo sapiens) [17]. For the same compound, the results for the composite z-score (in the experiment with Torsin-1A (Homo sapiens) [18]; in experiment [19]) were -0.385 and 0.0624, respectively. Also, the z-score is 1.94 in [7]; -0.114 (inactive) in [9]; -0.816 (inactive) in experiment [11]; -0.641 (inactive) in experiment [12]; 4.81 (inactive) in experiment [13]; -0.0734 (inactive) in experiment [14].
With `CC(C)=CCCC(C)=CCON=C1C[C@@H](O)[C@@H](O)[C@@H]2[C@@H]3C(=O)N(c4ccc(F)cc4F)C(=O)[C@@H]3CC[C@@H]12`, the composite z-score was 0.0658 in experiment [1]; -0.167 in experiment [2]; 0.121 in experiment [3]; 0.89 in [4]; 1.04 in experiment [5]; 0.393 in experiment [6]. The composite z-score is 1.27 with Lefty1; 1.06 in experiment [8]; 0.291 in experiment [10]; 1.45 in experiment [15]; -0.152 in [16]; 0.815 with Torsin-1A (Homo sapiens) [17]. Besides, the composite z-score was -0.0827 with Torsin-1A (Homo sapiens) [18] and 1.97 in [19]. The z-score is -0.913 in experiment [7]; 1.03 (inactive) in experiment [9]; -1.52 (inactive) in experiment [11]; -0.665 (inactive) in experiment [12]; 1.24 (inactive) in [13]; 0.671 (inactive) in experiment [14].
As to `CCOC(=O)NN=C1C[C@@H](O)[C@@H](O)[C@@H]2[C@@H]3C(=O)N(Cc4ccc5c(c4)OCO5)C(=O)[C@@H]3CC[C@H]12`, the composite z-score in experiment [1] was -0.0164; in [2], 0.117; in experiment [3], -0.243; in [4], 0.785; in experiment [5], -0.176; in experiment [6] it was -0.289. Besides, the composite z-score in the experiment on Lefty1 is 0.285; in experiment [8], 0.559; in experiment [10] it was -0.193; in experiment [15], -0.563; in experiment [16], -0.128; with Torsin-1A (Homo sapiens) [17] it was -0.566. Also, the values for the composite z-score (in the experiment with Torsin-1A (Homo sapiens) [18]; in experiment [19]) were -0.282 and 0.14, respectively. Moreover, the z-score in experiment [7] is 0.0318; in experiment [9], 1.12 (inactive); in experiment [11], -0.136 (inactive); in experiment [12], 1.46 (inactive); in [13], -0.658 (inactive); in experiment [14] it was 0.619 (inactive).
As for `CCOC(=O)[C@H](CC(C)C)NC(=O)CCC1CC(OC(=O)NCc2cccc3ccccc23)CC2(CCCC(COC(=O)NCC3CCCCC3)O2)O1` (stereo not given in full), the composite z-score in experiment [1] is 0.685; in experiment [2] it was 1.13; in experiment [3], -0.368; in [4], 0.297; in experiment [5] it was 0.62; in [6], 0.594. In addition, the composite z-score is 0.733 with Lefty1; 0.0121 in [8]; -0.0639 in experiment [10]; 0.405 in [15]; -0.0962 in experiment [16]; -0.192 with Torsin-1A (Homo sapiens) [17]. The composite z-score with Torsin-1A (Homo sapiens) [18] amounted to 0.528; in experiment [19], 1.06. For the same compound, the z-score in experiment [7] was -1.07; in experiment [9], 1 (inactive); in experiment [11], -4.12 (inactive); in experiment [12] it was -0.306 (inactive); in [13], 0.0178 (inactive); in [14], 1.6 (inactive).

These data come from PubChem BioAssay.
